Compound activity from PubChem.
Sampled rows, rich in hits. Any-hit rate of the full collection: about 2.2%.
FMDV inh: foot and mouth disease virus antiviral activity; FMDV antiviral cell-based qHTS; Potency, µM (series often up to 57.9 µM), inactives show at the highest dose activity change, negative = inhibition, most hits filed as inhibitors; 1.2% of 410,000 active; AID 1159524; calls by dose curve; tested in HEK293T cells; also: read-out not given here; nearly all actives have a fitted effect of over 45% in size
Vaccinia mCherry: inhibitors of vaccinia virus infection (mCherry reporter signal) | Potency, µM (doses to about 36.5 µM), without a hit: at the highest dose activity change, negative = inhibition, most hits filed as inhibitors | AID 720579 | 0.63% of 310,000 active | Vaccinia virus mCherry reporter infection, fluorescence; calls by dose curve; tested in A549 cells; also: nearly all actives have a fitted effect of over 35% in size
VACV Venus inh: inhibitors of vaccinia virus (Venus reporter) | Vaccinia virus Venus reporter expression, fluorescence | Potency, µM (doses to about 36.5 µM), for inactives: at the highest dose activity change, negative = inhibition, most hits filed as inhibitors | 0.46% of 330,000 active; calls by dose curve; tested in A549 cells; also: nearly all actives have a fitted effect of over 30% in size
Giardia FBPA inh: blocks Giardia fructose-bisphosphate aldolase activity. A8B2U2. purified Giardia FBPA. Potency, µM (highest dose often 59.6 µM), for the others: top-dose activity, negative = inhibition, hits mostly inhibitors. 0.71% of 290,000 active; active = well fitted inhibition curve with a large enough effect; inconclusive = small, poorly fitted or top-dose-only effect, or effect the other way; also: nearly all actives have a fitted effect of over 55% in size
Target sequence (A8B2U2 whole entry, looked up): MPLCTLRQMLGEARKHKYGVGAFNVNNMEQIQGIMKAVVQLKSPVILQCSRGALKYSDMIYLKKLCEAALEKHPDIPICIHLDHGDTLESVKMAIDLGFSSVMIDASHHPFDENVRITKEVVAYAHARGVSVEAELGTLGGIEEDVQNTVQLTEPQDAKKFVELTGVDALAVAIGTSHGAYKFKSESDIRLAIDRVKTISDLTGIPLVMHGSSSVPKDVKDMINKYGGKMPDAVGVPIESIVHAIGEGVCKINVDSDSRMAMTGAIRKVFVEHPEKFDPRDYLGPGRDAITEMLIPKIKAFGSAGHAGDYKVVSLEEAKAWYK
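Giardia FBPA (40 nM reagent) was preincubated 10 min at RT with compound (up to 57.5 uM final), then substrate plus GAPDH/TPI/NAD/arsenate coupling system with diaphorase/resazurin was added; resorufin fluorescence (525/598 nm) was read after 20 min.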
Active calls of the source: *; i = inactive; ? = inconclusive; / = no result given; [ ] = another dose, or the depositor's remark. % is scaled to controls: 0 for no effect and ±100 for the full control effect; potency is read from the fitted curve at half-maximal effect.

SMILES	FMDV inh	Vaccinia mCherry	VACV Venus inh	Giardia FBPA inh
Cc1cccc(C(=O)Nc2ccc(C(=O)OCc3cc(=O)n4nc(C5CC5)sc4n3)cc2)c1	14µM*	?	?	/
Oc1cc2cc(-c3csc(-c4ccc(F)cc4)n3)ccc2[nH]1	/	-23%	-13%	/
O=C(Nc1ccc(N2CCN(c3ccc(C(F)(F)F)cn3)CC2)nc1)c1cccs1	?	-6%[7.34 µM]	-10%[7.34 µM]	5%
Cc1ccccc1OCC(=O)Nc1nc(-c2ccncc2)cs1	28µM*	i	-16%	/
CCCOc1ccc(OCCSc2nnc(N)s2)cc1	-7%	/	-24%	0%
Cc1c(C(=O)c2ccccc2)oc2ccc3ccccc3c12	39%	-8%	5%	5%
Cc1ccc(C(=O)Nc2ccc(C(=O)OCc3cc(=O)n4nc(C5CC5)sc4n3)cc2)cc1	-15%	-8%	-3%	/
Cn1c(-c2cccc(OCc3ccccc3)c2)nc2c1c(=O)[nH]c(=O)n2Cc1ccccc1	35µM*	-16%	-3%	-1%
O=C(c1cccc(F)c1)N(Cc1cc2cc3c(cc2nc1N1CCOCC1)CCC3)CC1CCCO1 (stereo not drawn)	-14%	i	-4%	/
O=c1[nH]/c(=C/c2ccc3c(c2)OCO3)c(=O)[nH]/c1=C\c1ccc2c(c1)OCO2	/	16%	8%	/
CCN(CCNC(=O)C1CCN(Cc2nc(-c3ccc(Cl)cc3)oc2C)CC1)c1ccccc1	?	13µM*	?	2%
COc1ccc(CNC(=O)c2nc(S(=O)(=O)Cc3ccccc3)ncc2Cl)cc1	22µM*	-12%[7.34 µM]	-10%[7.34 µM]	/
CSc1ccc(/C=C/C(=O)c2ccc(O)cc2)cc1	-36%	11µM*	?	13%
Cc1cc(NC2CCCC2)n2nc(C)c(-c3ccccc3)c2n1	-10%	i	-25%	8%
CCc1ccc(C(=O)Nc2nc3ccccc3[nH]2)cc1	5.6µM*	-10%	?	14%
Oc1ccccc1/C=N/Nc1nn[nH]n1	-11%	/	/	?
CC(C)c1ccc2c(c1)C(N1CCNCC1)Cc1ccc(F)cc1S2 (stereo not drawn)	-5%	11µM*	?	/
CCOc1ccc(N=Cc2c(O)n(CCc3ccc(OC)c(OC)c3)c(=O)[nH]c2=O)cc1	7.9µM*	i	-7%	1%
O=C1/C(=C/c2ccncc2)SC(=S)N1Nc1ccccc1	20µM*	0%	65%	-24%
CCCCCCCCCCCCCCCC[N+](C)(C)CC	-9%	-14%	-8%	/
COc1cc(OC)c2c(=O)c(-c3ccccc3)coc2c1	22%	-5%	-11%	-4%
O=C(OCc1cc(=O)n2nc(C3CC3)sc2n1)c1ccc(NC(=O)c2ccccc2F)cc1	-27%	-7%	-5%	/
CCCc1c(-c2cccc(F)c2)ncn1CCc1ccccc1OC	?	-17%	-21%	/
COc1ccc(CNC(=O)c2cc(S(=O)(=O)N3CCCCC3)ccc2Cl)cc1OC	14µM*	i	-20%	/
CNc1c(Cl)cc(/C=C2\C=Cc3ccccc32)cc1Cl	/	31%	-3%	/
SMILES	FMDV inh	Vaccinia mCherry	VACV Venus inh	Giardia FBPA inh
COc1ccc(-c2c(C#N)c(N)nc3c2CCc2ccccc2-3)cc1OC	16µM*	/	/	-12%
Cn1c(SC2=CS(=O)(=O)c3ccccc32)nc2ccccc21	28µM*	/	?	0%
Cc1oc(-c2ccccc2NC(=O)c2cccnc2)nc1CNC(=O)C1CCCCCN1C (stereo not drawn)	-22%	i	-12%	/
O=C(CCl)Nc1cccc(-c2cnc3ccccc3n2)c1	25µM*	11µM*	?	?
O=C(Nc1ccc(Cl)c(C(F)(F)F)c1)c1ccncc1	-12%	-13%	-14%	-1%
CCCn1c2ccccc2c2nnc(SCC(=O)Nc3cc(C)on3)nc21	-1%	/	10µM*	0%
NC(=O)Nc1ccc(/C=C2\C=Cc3ccccc32)cc1	/	-20%	-29%	/
O=C(Nc1nc2cc3c(cc2s1)OCCO3)C1=COCCO1	4µM*	/	/	-5%
Cc1ccc(C(=O)Nc2cccc(-c3nc(CNC(=O)C4CCCCC4)c(C)o3)c2)s1	30%	?	?	/
Cc1ccc(S(=O)(=O)N2CCN(c3nc(-n4ccnn4)nc4ccccc34)CC2)cc1	/	-12%	-10%	/
COC(=O)c1cccc(C(=O)N2CCc3c(cnc(C)c3CNC(=O)/C=C/c3cccs3)C2)c1	-8%	-15%	-10%	/
Cc1cccc(-c2ccc3ncnc(NCc4cccs4)c3c2)c1	25µM*	/	/	/
Cc1ccccc1NC(=O)CN1CCN(Cc2ccccc2)CC1	-1%	-8%	-3%	4%
COc1ccc(NC(=O)C2Cc3c(-c4ccc5c(c4)OCO5)ccnc3O2)cc1OC (stereo not drawn)	11µM*	-20%	?	/
COc1ccc(NC(=O)/C(Cl)=C(/Cl)S(=O)(=O)Cc2ccccc2)cn1	20µM*	/	22µM*	-1%
O=C(CNCc1cccs1)Nc1ccc(S(=O)(=O)N2CCCCC2)cc1	19%	i	-1%	?
Cc1nn2c(N3CCN(C)CC3)cc(C(C)(C)C)nc2c1-c1ccccc1	?	i	-3%	0%
CCC(=NNC(=O)c1ccc2c(c1)nc(C)n2CC)c1cc(F)ccc1O	-18%	10µM*	?	/
Cc1ccc(C(=O)COC(=O)c2cccs2)cc1	22µM*	/	/	5%
CCc1ccc(C=O)cc1	/	-9%	-5%	/
COC(=O)c1ccc(/C=N/Nc2nc(-c3ccccc3)cs2)cc1	-13%	i	-13%	0%
CCCSc1nnc(NC(=O)Nc2ccc(F)cc2)s1	-25%	/	7.9µM*	3%
Cc1ccc(-n2c(Cl)c(Cl)nc(Cl)c2=O)cc1	7.1µM*	?	?	1%
C#CCN(C[C@@H]1[C@@H](OC(=O)NCc2ccccc2)[C@@H](OC(=O)NCc2ccccc2)Cn2c(=O)n(CCCCCC)c(=O)n21)S(=O)(=O)c1ccc(C)cc1	-11%	-2%	-19%	/
O=C(c1ccoc1)N1CCN(c2cc(-c3ccccc3)nc3cc(-c4ccccc4)nn23)CC1	35µM*	?	?	/
Cc1ccc(C(=O)Nc2ncc3c(Cl)cccc3n2)cc1	10µM*	-9%	-18%	-9%
CCN(CC)c1ccc(/C=C2\C(=O)N(c3nnc(C)c(=O)[nH]3)N=C2C)cc1	28µM*	-3%	-14%	?
O=C1c2ccccc2C(=O)c2cc(N3CCCCC3)ccc21	10µM*	-14%	88%	/
Cc1ccc(-c2ccnc(-n3ncc(C(=O)N(C)CC4CCCN(C)C4)c3C)n2)o1 (stereo not drawn)	0%	-6%	-9%	/
